Laboratory results from PubChem BioAssay (NCATS).
Inconclusive results are not listed. Activity calls are given as the source filed them. Unless noted, the call rests on the fitted dose curve; in most records, active means well fitted curve in the direction sought with a large enough effect; inconclusive means small, poorly fitted or top-dose-only effect, or another doubt; inactive means no such curve, though single readings can be large; an effect the other way counts as inactive or inconclusive.

Assays:
[1] = Nrf2 qHTS screen for inhibitors: Validation (AID 493153; active means well fitted inhibition curve with a large enough effect in the main read-out, with a control signal flat, not every such curve was filed as active); conditions: Potency: luciferase luminescence; viability change: measured here: cytotoxicity max response
Method in brief: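 A549 ARE_Fluc, 5% FBS OPTI-MEM; cpd titration, 18-24 h, 37°C/5% CO2. Read 1: CellTiter-Fluor (Ex 405/Em 525), cytotox. Read 2: luciferase lum, Nrf2 activity.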

[2] = qHTS for Inhibitors of Cell Surface uPA Generation: Validation Assay (AID 493164);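 further: RAW 264.7 macrophage cells exposed to compound for 18 h; 0% is about no effect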
Method in brief: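 ATP-Lite luminescence read-out: ATP remains high when uPA activity-dependent LF translocation into the cytoplasm is blocked. RAW 264.7 cells, 18 h compound exposure at 37 C; 7-point titration, 2.45 nM to 38.3 uM final.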

[3] = Validation screen for small molecules that induce DNA re-replication in SW480 colon adenocarcinoma cells (AID 504364); further: 0% is about no effect
Method in brief: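 Image-based qHTS: compounds were incubated with SW480 cells for 48 hr, nuclei stained with Hoechst, and per-nucleus fluorescence intensity scanned to flag cells with excess DNA content.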

[4] = target: Peptidyl-prolyl cis-trans isomerase NIMA-interacting 1 (Homo sapiens) (UniProt Q13526); experiment: qHTS Validation Assay to Find Inhibitors of Pin1 (AID 504536; active means well fitted inhibition curve with a large enough effect in the polarisation, with a control signal flat, not every such curve was filed as active; the % refers to the polarisation;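 further: 0% = full Pin1 enzyme wells and -100% = no-enzyme wells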)
Method in brief: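 Fluorescence polarization competition: compounds (titration) displace HiFluor-488-labeled Pin1-1b peptide from Pin1 (0.3 uM final) in pH 7.5 HEPES buffer with DTT, 10 min at room temperature; %Activity normalized to no-enzyme wells, curves fitted.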

[5] = target: Phosphoglycerate kinase, glycosomal (Trypanosoma brucei brucei) (UniProt P07378); experiment: qHTS Validation Assay to Find Inhibitors of Phosphoglycerate Kinase (AID 504547);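 further: control wells lack PGK and mark full inhibition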
Method in brief: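 Compounds are pinned into the substrate/PGK mixture, and GAPDH (100nM final) is added to start the reaction by producing 1,3-BPG. After 60 minutes at room temperature, Kinase-Glo Plus is added and luminescence is measured 10 minutes later.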

[6] = target: phosphoglycerate mutase (Leishmania major) (UniProt Q4Q090); experiment: qHTS Validation Assay to Find Inhibitors of Phosphoglycerate Mutase (AID 504548);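 further: end-point luminescence from Kinase-GloPlus after the PGAM reaction; series mostly up to about 58 µM; on the % scale 0 is the no-effect control and ±100 the full control effect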
Method in brief: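 L. major PGAM (1.25nM final) was added to substrate buffer and pinned compound, incubated 45 minutes at room temperature, then Kinase-GloPlus added; luminescence read after 10 minutes. Buffer: 100 mM TEA pH 7.6, 5 mM MgCl2, 0.01% Tween-20.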

[7] = Inducers of the Endoplasmic Reticulum Stress Response (ERSR) in human glioma: Validation (AID 504836); further: 0% is about no effect
Method in brief: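 Stably transfected U87-MG glioma cells carrying a GRP78-based luciferase sensor; 16 h compound incubation. Luminescence end-point read 10 min after Bright-Glo addition at room temperature.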

[8] = target: Ubiquitin carboxyl-terminal hydrolase 1 (Homo sapiens) (UniProt O94782); experiment: Inhibitors of USP1/UAF1: Pilot qHTS (AID 504865);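 further: rhodamine fluorescence freed from ubiquitin-rhodamine substrate followed over time; top concentration of the series differs between compounds; on the % scale 0 is the no-effect control and ±100 the full control effect; nearly all actives have a fitted effect of over 35% in size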
Method in brief: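 USP1/UAF1 complex at 1 nM preincubated 15 min at room temperature with compound, then Ub-Rho substrate added at 150 nM final. Fluorescence (480/540 nm) read kinetically in 50 mM HEPES pH 7.8, 0.5 mM EDTA, 1 mM TCEP, 0.1 mg/ml BSA, 0.01% Tween-20.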

[9] = qHTS for Inhibitors of ATXN expression: Validation of Cytotoxic Assay (AID 588349); further: on the % scale 0 is the no-effect control and ±100 the full control effect
Method in brief: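 Titrated compounds are added to cultured HEK293 cells, which are then held at 37 degrees C for 72 hr; loss of intracellular ATP, measured with CellTiter Glo, indicates toxicity.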

[10] = target: Thyrotropin-releasing hormone receptor (Homo sapiens) (UniProt P34981); experiment: qHTS for Small Molecule Agonists and Allosteric Enhancers of Human TRH Receptor: Validation Screen for Agonists (AID 493127;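 active means calcium activation more than 3 SD above the typical response in the agonist read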;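 further: intracellular calcium rise by fluo-8 fluorescence before TRH EC20 addition; 0% is about no effect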); conditions: TRH receptor agonist cell assay; at 2 µM; stronger effect = higher value
Method in brief: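 Compounds are added by online pintool to dye-loaded TRHR cells while fluorescence is recorded every second. A rise in calcium signal during the agonist read marks activation; a later 10 nM TRH addition (EC20) serves the separate enhancer mode.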

[11] = target: DNA dC->dU-editing enzyme APOBEC-3G (Homo sapiens) (UniProt Q9HC16); experiment: qHTS for inhibitors of Vif-A3G interactions: Validation (AID 588379); further: 0% is about no effect
Method in brief: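 Yellow fluorescence (Ex 488, Em 500-530) of Vif-coexpressing HeLa A3G-eYFP cells, scanned by Acumen cytometer, reports blocked A3G degradation. Cells plated at 700/well overnight at 37 deg C before compound addition, then a further overnight compound incubation at 37 deg C.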

[12] = target: Estrogen receptor (Homo sapiens) (UniProt P03372); experiment: qHTS assay for small molecule agonists of estrogen receptor alpha signaling (AID 588514; calls by dose curve;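 further: 0% = vehicle only and 100% = reference agonist; nearly all actives have a fitted effect of over 70% in size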)
Method in brief: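 Efficacy is expressed against 20 nM 17-beta-estradiol (100%) and DMSO basal (0%); EC50 from Hill equation. Assay: beta-lactamase reporter in ER-alpha-UAS-bla HEK 293 cells, 18 h compound incubation, CCF4 detection.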

[13] = target: Bile acid receptor (Homo sapiens) (UniProt Q96RI1); experiment: qHTS assay for small molecule agonists of farnesoid X receptor signaling (AID 588527; calls by dose curve;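 further: series mostly up to about 77 µM; 0% = vehicle basal and 100% = reference agonist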); conditions: HEK293T FXR-UAS-bla, beta-lactamase ratio, 16 h; stronger effect = higher value
Method in brief: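 Agonist-mode beta-lactamase reporter in GeneBLAzer FXR-UAS-bla HEK293T cells, titration up to 92 uM, 16 h exposure at 37 C, CCF4 fluorescence. Response scaled to DMSO (0%) and 100 uM chenodeoxycholic acid (100%), then Hill-fitted for EC50 and efficacy.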

[14] = target: Glucocorticoid receptor (Homo sapiens) (UniProt P04150); experiment: qHTS assay for small molecule agonists of glucocorticoid receptor signaling (AID 588532; active means well fitted curve in the direction sought with a large enough effect in the signal ratio, with a control signal flat; the % refers to the signal ratio;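 further: 100% = dexamethasone at 0.1 µM and 0% = DMSO only wells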); conditions: HeLa MMTV-bla, beta-lactamase ratio, agonist, 18 h; stronger effect = higher value; percent of dexamethasone control, DMSO zero
Method in brief: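 MMTV-bla HeLa beta-lactamase reporter cells in 1% charcoal/dextran FBS medium, compounds up to 92 uM for 18 h at 37 C, CCF4 readout; normalized to 0.1 uM dexamethasone (100%), EC50 and efficacy from Hill fits.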

[15] = target: Glucocorticoid receptor (Homo sapiens) (UniProt P04150); experiment: qHTS assay for small molecule antagonists of glucocorticoid receptor signaling (AID 588533; active means well fitted inhibition curve with a large enough effect in the signal ratio, with a control signal flat, not every such curve was filed as active; the % refers to the signal ratio;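 further: cells stimulated with 2 nM dexamethasone as agonist; on the % scale 0 is the no-effect control and ±100 the full control effect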)
Method in brief: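 Antagonist-mode qHTS: compound titrations added to GRE-bla HeLa cells, then dexamethasone 2 nM final; 18 h, 37 C. CCF4 FRET fluorescence normalized to dexamethasone and DMSO; IC50 from Hill fit.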

[16] = target: Estrogen receptor (Homo sapiens) (UniProt P03372); experiment: qHTS assay for small molecule antagonists of estrogen receptor alpha signaling (AID 588513; active means well fitted curve in the direction sought with a large enough effect in the signal ratio, with a control signal flat, not every such curve was filed as active; the % refers to the signal ratio; further: on the % scale 0 is the no-effect control and ±100 the full control effect)
Method in brief: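 ER-alpha-UAS-bla GripTite HEK 293 cells in 2% charcoal/dextran-treated FBS medium; compounds titrated (1:2, duplicate), then stimulated with 0.5 nM 17-beta-estradiol for 18 h at 37C. CCF4 beta-lactamase fluorescence; Hill-fit IC50 and efficacy.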

Chain of Ubiquitin carboxyl-terminal hydrolase 1 (Homo sapiens) (O94782 whole entry, looked up): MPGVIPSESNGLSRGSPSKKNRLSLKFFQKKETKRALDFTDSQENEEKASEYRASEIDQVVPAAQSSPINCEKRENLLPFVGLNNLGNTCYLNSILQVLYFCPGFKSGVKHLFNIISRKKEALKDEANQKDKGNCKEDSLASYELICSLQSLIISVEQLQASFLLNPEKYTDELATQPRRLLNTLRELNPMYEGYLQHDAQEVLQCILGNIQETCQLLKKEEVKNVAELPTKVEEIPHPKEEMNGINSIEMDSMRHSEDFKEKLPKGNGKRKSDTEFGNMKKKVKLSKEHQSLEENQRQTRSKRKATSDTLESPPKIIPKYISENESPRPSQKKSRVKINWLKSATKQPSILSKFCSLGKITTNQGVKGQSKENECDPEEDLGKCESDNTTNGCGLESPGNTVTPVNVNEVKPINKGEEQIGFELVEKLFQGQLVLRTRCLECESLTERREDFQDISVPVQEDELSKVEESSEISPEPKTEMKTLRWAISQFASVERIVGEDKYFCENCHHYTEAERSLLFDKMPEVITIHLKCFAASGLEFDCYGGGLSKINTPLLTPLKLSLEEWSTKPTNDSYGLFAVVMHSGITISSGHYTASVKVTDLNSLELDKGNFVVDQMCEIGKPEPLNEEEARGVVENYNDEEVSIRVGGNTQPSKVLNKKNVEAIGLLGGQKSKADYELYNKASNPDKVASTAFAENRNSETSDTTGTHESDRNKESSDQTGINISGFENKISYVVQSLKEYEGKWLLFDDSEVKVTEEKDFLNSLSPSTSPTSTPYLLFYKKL
Chain of DNA dC->dU-editing enzyme APOBEC-3G (Homo sapiens) (Q9HC16 whole entry, looked up): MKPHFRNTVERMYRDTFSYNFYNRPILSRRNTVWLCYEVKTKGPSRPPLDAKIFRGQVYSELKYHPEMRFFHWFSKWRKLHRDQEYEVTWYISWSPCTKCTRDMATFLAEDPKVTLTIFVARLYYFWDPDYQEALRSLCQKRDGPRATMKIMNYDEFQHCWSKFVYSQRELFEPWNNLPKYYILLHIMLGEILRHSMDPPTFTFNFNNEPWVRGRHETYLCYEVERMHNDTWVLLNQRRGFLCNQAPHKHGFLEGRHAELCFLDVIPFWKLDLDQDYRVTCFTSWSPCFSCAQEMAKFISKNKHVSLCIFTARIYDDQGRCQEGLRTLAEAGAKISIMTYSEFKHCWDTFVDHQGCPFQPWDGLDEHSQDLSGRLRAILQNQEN
Chain of phosphoglycerate mutase (Leishmania major) (Q4Q090 1-553): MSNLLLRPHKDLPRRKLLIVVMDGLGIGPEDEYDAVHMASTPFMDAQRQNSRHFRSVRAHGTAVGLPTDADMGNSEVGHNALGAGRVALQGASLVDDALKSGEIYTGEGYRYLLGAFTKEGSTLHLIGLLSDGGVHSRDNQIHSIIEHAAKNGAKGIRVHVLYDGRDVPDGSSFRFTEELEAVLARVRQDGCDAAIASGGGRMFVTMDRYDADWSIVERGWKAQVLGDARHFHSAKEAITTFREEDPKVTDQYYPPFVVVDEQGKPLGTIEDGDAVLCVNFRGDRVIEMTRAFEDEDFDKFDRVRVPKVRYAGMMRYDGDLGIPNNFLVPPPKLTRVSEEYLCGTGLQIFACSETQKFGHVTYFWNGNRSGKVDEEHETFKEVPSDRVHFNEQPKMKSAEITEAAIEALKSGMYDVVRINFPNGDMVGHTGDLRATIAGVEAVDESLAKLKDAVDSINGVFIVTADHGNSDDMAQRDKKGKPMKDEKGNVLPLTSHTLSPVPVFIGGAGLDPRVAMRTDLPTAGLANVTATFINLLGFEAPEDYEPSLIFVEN
Chain of Thyrotropin-releasing hormone receptor (Homo sapiens) (P34981 whole entry, looked up): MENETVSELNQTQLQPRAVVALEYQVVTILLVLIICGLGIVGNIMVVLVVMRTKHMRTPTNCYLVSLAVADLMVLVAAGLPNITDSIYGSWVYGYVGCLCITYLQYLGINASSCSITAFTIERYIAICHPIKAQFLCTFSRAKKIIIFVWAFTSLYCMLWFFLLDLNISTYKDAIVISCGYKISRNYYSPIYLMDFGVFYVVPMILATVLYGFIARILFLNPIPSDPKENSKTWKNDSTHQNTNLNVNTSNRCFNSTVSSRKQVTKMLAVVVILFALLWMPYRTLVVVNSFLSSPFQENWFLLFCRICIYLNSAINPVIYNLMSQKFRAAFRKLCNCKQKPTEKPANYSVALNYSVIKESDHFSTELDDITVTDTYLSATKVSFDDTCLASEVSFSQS
Chain of Peptidyl-prolyl cis-trans isomerase NIMA-interacting 1 (Homo sapiens) (Q13526 whole entry, looked up): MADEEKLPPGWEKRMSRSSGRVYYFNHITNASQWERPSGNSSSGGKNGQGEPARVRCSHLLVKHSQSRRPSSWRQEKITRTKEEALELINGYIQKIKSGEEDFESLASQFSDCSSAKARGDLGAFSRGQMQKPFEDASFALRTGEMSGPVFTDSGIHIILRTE
Chain of Estrogen receptor (Homo sapiens) (P03372 whole entry, looked up): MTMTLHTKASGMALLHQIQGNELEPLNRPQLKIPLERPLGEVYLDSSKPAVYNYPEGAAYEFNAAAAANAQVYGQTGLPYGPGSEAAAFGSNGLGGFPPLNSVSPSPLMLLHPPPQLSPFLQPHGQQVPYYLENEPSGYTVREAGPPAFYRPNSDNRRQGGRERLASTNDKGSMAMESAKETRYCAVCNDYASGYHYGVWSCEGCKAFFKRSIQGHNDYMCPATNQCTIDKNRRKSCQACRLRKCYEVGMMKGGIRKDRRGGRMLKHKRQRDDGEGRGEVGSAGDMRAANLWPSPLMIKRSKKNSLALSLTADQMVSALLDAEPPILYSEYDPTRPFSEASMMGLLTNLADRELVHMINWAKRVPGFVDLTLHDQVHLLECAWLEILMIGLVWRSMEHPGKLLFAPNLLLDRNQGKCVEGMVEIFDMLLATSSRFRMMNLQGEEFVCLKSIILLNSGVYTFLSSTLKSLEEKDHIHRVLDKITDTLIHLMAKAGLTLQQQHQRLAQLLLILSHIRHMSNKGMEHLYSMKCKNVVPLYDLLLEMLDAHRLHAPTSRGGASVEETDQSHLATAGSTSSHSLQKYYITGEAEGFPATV
Chain of Phosphoglycerate kinase, glycosomal (Trypanosoma brucei brucei) (P07378 whole entry, looked up): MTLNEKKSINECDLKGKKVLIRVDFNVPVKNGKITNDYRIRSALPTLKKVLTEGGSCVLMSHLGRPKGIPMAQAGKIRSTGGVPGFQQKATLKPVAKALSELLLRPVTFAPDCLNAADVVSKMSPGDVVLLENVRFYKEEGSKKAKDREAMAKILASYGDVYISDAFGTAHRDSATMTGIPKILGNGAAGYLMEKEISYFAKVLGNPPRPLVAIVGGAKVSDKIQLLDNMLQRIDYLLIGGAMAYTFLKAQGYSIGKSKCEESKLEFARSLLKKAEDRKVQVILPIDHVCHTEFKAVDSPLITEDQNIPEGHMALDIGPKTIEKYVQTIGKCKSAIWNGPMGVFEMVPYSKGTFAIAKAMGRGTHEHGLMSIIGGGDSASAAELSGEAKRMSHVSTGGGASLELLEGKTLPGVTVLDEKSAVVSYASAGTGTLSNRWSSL
Chain of Glucocorticoid receptor (Homo sapiens) (P04150 whole entry, looked up): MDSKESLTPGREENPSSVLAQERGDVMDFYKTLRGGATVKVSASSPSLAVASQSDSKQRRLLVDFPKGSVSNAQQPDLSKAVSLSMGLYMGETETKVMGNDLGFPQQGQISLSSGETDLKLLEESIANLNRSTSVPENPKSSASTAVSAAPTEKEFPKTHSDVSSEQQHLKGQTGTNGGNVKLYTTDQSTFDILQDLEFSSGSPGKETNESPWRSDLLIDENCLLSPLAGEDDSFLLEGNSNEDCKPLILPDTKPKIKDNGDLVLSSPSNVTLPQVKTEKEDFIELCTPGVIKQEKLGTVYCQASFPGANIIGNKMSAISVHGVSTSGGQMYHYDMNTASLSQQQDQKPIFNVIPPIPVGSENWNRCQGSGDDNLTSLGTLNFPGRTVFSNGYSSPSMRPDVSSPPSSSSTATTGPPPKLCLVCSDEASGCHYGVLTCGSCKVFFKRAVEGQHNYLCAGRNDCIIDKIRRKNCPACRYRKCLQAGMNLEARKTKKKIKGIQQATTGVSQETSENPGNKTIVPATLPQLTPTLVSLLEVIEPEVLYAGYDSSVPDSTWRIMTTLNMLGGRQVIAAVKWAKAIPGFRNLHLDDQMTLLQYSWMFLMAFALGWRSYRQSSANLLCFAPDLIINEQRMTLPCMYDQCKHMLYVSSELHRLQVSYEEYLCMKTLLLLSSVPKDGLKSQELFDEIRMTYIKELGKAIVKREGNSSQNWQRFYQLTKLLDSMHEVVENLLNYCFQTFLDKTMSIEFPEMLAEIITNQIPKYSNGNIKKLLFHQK
Chain of Bile acid receptor (Homo sapiens) (Q96RI1 whole entry, looked up): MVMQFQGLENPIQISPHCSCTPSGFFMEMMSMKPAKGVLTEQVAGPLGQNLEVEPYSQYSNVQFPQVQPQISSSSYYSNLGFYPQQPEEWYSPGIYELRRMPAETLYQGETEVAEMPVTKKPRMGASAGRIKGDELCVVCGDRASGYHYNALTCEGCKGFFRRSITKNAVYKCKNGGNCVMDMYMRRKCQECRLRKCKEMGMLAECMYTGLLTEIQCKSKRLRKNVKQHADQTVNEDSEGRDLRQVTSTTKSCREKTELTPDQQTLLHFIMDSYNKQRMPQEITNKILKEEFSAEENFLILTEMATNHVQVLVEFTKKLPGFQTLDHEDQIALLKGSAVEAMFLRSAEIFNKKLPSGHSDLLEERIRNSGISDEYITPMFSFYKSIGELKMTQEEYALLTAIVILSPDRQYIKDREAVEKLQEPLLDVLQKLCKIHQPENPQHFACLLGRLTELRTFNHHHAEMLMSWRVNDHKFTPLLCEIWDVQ

CC(CCc1ccccc1)NC(C)C(O)c1ccc(O)cc1 (stereo not given)
-10.8%: viability change [1]
inactive: Potency [1] | outcome [2] | Potency [3] | Potency [4] | Potency [5] | outcome [6] | outcome [7] | Potency [8]

Cc1cccc(C)c1NC(=O)CN1CCCC1=O
-4.1%: viability change [1]
inactive: Potency [1] | outcome [2] | Potency [5] | outcome [6] | outcome [7] | Potency [8] | Potency [9]

CC(=O)[C@H]1CC[C@H]2[C@@H]3CC[C@H]4C[C@H](O)CC[C@]4(C)[C@H]3C(=O)C[C@]12C
inactive: activation [10] 1.5% | outcome [2] | Potency [3] | Potency [4] | Potency [5] | outcome [6] | outcome [7] | Potency [8] | Potency [9]

O=c1[nH]c2ccccc2n1C1CCN(CCCC(c2ccc(F)cc2)c2ccc(F)cc2)CC1
inactive: outcome [2] | Potency [3] | Potency [4] | Potency [5] | outcome [6] | outcome [7] | Potency [9] | outcome [11] | Potency [12] | activation [13] -1.92% | activation [14] 4.7% | Potency [15]

N#CC(C#N)=Cc1ccc(O)c(O)c1
-7.57%: viability change [1]
inactive: activation [10] 1.19% | Potency [1] | outcome [2] | Potency [3] | Potency [4] | Potency [5] | outcome [6] | outcome [7] | Potency [8] | Potency [9] | outcome [11]

CN1C[C@H](CNC(=O)OCc2ccccc2)C[C@@H]2c3cccc4c3c(cn4C)C[C@H]21
inactive: activation [10] 7.38% | outcome [2] | Potency [5] | outcome [6] | outcome [7] | Potency [8] | outcome [11]

NCC1(CC(=O)O)CCCCC1
10.1%: viability change [1]
inactive: activation [10] 1.12% | Potency [1] | outcome [2] | Potency [3] | Potency [4] | Potency [5] | outcome [6] | outcome [7] | Potency [8] | Potency [9] | outcome [11]

CC[C@@H](CO)NC(=O)[C@@H]1C=C2c3cccc4c3c(cn4C)C[C@H]2N(C)C1
inactive: Potency [1] | outcome [2] | Potency [5] | outcome [6] | outcome [7] | Potency [8]
-1.92%: viability change [1]

O=C1NCN(c2ccccc2)C12CCN(CC1COc3ccccc3O1)CC2 (stereo not given)
inactive: activation [10] 0.562% | Potency [1] | outcome [2] | Potency [3] | Potency [4] | Potency [5] | outcome [6] | outcome [7] | Potency [8] | Potency [9]
1.49%: viability change [1]

CCCC(C)(COC(N)=O)COC(=O)NC(C)C (stereo not given)
5.42%: viability change [1]
inactive: activation [10] -0.188% | Potency [1] | outcome [2] | Potency [3] | Potency [4] | Potency [5] | outcome [6] | outcome [7] | Potency [8] | Potency [9] | outcome [16] | Potency [12]
